For assay [1], the target named is Ubiquitin carboxyl-terminal hydrolase 1 (Homo sapiens) (UniProt O94782). Nature of the assay: Inhibitors of USP1/UAF1: Pilot qHTS (AID 504865; active = well fitted curve in the direction sought with a large enough effect; inconclusive = small, poorly fitted or top-dose-only effect, or another doubt; inactive = no such curve, though single readings can be large; an effect the other way counts as inactive or inconclusive;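 note: rhodamine fluorescence freed from ubiquitin-rhodamine substrate followed over time; top concentration of the series differs between compounds; % is set by controls: 0 for no effect and ±100 for the full control effect; nearly all actives have a fitted effect of over 35% in size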). In a few lines:
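USP1/UAF1 complex at 1 nM preincubated 15 min at room temperature with compound, then Ub-Rho substrate added at 150 nM final. Fluorescence (480/540 nm) read kinetically in 50 mM HEPES pH 7.8, 0.5 mM EDTA, 1 mM TCEP, 0.1 mg/ml BSA, 0.01% Tween-20.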

The target in assay [2] is Luciferin 4-monooxygenase (Photinus pyralis) (UniProt P08659). The assay can be described thus: Biochemical firefly luciferase enzyme assay for NPC (AID 624030; active = well fitted curve in the direction sought with a large enough effect; inconclusive = small, poorly fitted or top-dose-only effect, or another doubt; inactive = no such curve, though single readings can be large; an effect the other way counts as inactive or inconclusive;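 note: purified P. pyralis luciferase at 10 nM with luciferin and ATP substrate; 0% = DMSO and -100% = full luciferase inhibition by PTC124 control; nearly all actives have a fitted effect of over 70% in size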). In a few lines: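 Counter-screen for direct inhibition of the luciferase enzyme by approved-drug library compounds, run at 10 nM enzyme in 50 mM Tris acetate (final). Luminescence was read within 5 min of enzyme-buffer addition and normalized to PTC124 versus DMSO (0%).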
Sequence of Luciferin 4-monooxygenase (Photinus pyralis) (P08659 whole entry, looked up): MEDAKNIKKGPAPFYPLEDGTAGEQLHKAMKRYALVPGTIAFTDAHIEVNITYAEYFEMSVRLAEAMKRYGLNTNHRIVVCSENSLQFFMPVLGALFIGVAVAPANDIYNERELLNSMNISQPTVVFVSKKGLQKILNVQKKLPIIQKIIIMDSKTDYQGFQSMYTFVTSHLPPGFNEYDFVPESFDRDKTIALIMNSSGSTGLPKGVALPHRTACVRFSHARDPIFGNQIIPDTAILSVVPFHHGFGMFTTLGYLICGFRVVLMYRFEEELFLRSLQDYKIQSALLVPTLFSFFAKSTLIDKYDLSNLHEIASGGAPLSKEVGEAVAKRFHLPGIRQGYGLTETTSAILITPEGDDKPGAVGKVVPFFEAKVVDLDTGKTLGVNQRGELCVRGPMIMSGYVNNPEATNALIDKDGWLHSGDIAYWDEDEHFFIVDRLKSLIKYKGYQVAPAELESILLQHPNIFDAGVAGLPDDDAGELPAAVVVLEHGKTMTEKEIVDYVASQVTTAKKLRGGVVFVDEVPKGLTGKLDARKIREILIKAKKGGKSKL

The nature of assay [3]: S16 Schwann cell PMP22 intronic element beta-lactamase assay (AID 624044; calls by dose curve;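 note: 0% = DMSO and -100% = potassium clavulanate positive control; nearly all actives have a fitted effect of over 15% in size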). In a few lines: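 Beta-lactamase reporter under a PMP22 intronic regulatory element in stable S16 rat Schwann cells; 24 h compound exposure. 460 nm blue signal normalized between DMSO (0%) and potassium clavulanate, with 535 nm FRET tracking viability; curves classed by r2 and response.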
Assay [4] can be described thus: qHTS profiling for inhibitors of Plasmodium falciparum proliferation (AID 504749; active = well fitted curve in the direction sought with a large enough effect; inconclusive = small, poorly fitted or top-dose-only effect, or another doubt; inactive = no such curve, though single readings can be large; an effect the other way counts as inactive or inconclusive; note: potency is the fitted concentration of half-maximal effect;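 for activity, negative = inhibition: 0% = DMSO vehicle and full inhibition = artemisinin control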; for all read-outs here: nearly all actives have a fitted effect of over 60% in size). As to conditions: P. falciparum in erythrocytes, SYBR Green DNA, 72 h; for activity, negative = inhibition: at 28.7 µM (top of the series). The gist of the method: (§1)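 Quantitative HTS: compounds pinned into medium, infected erythrocytes added (0.3% parasitemia, 2.5% hematocrit), 72 h culture at 37 C under 5% CO2. Saponin/Triton lysis with SYBR Green I, overnight RT, then fluorescence read.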

The next assay concerns CP262. The assay is described as above. As to conditions: P. falciparum in erythrocytes, SYBR Green DNA, 72 h; series mostly up to 28.7 µM. The gist of the method: as §1
A further assay concerns CP335. The description is as above. The following applies: P. falciparum in erythrocytes, SYBR Green DNA, 72 h; series mostly up to 28.7 µM. In a few lines:
as §1

The next assay concerns GB4. The assay is described as above. The following applies: P. falciparum in erythrocytes, SYBR Green DNA, 72 h; series mostly up to 28.7 µM. The gist of the method:
as §1

In another assay the test system is W2. The assay is described as above. The following applies: P. falciparum in erythrocytes, SYBR Green DNA, 72 h; series mostly up to 28.7 µM. The gist of the method: as §1
The target of assay [5] is Lysosomal acid glucosylceramidase (Homo sapiens) (UniProt P04062). Nature of the assay: Glucocerebrosidase-p2 (AID 348; in the data active = potency below about 10 µM; note: potency is the fitted concentration of half-maximal effect). As to conditions: purified GBA, blue fluorogenic substrate, 40 min. The gist of the method:
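Normal human glucocerebrosidase (0.2 nM) with blue fluorogenic substrate (80 uM final) in citrate/phosphate pH 5.9 with 10mM sodium taurocholate, 0.01% tween-20; 40 min RT, NaOH/glycine stop; fluorescence Ex 365/Em 440; AC50 from a titration from 0.6 nM upwards.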

Assay [6] can be described thus: AP1 Signaling Pathway (AID 357). Note: % is set by controls: 0 for no effect and ±100 for the full control effect. As to conditions: ME-180 (cervical carcinoma) AP-1-bla reporter, EGF-induced, beta-lactamase ratio, 5 h; at 7.69 µM (top of the series) unless noted. In a few lines: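 Read-out was the 460nm/530nm emission ratio (excitation 405nm) after CCF4 loading for 2.5 hours at room temperature. Cells carried an AP-1-driven beta-lactamase reporter, were stimulated with EC50 EGF plus compound for 5 hours, and AC50 values came from titrations.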

Assay [7] in a line: Stat Signaling Pathway (AID 446).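 Note: ME-180 cervical cancer cells given 40 pM IL-6 alongside compound; SIE-controlled beta-lactamase reporter measured as 460/530 nm FRET emission ratio; % is set by controls: 0 for no effect and ±100 for the full control effect.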 In a few lines:
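Emission at 460 and 530 nm (excitation 405 nm) reports SIE-controlled beta-lactamase in ME-180 cells. Cells received compound with 40 pM IL-6 for 5 hrs at 37 C; data scaled between 300 pM IL-6 and 125 nM JAK-inhibitor controls.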

Assay [8] has as its target Glucocorticoid receptor (Homo sapiens) (UniProt P04150). Nature of the assay: GR-EFC Redistribution (AID 451; calls by dose curve; note: potency is the fitted concentration of half-maximal effect). The following applies: CHO-K1 GR-EFC translocation, beta-gal luminescence, 2 h. In a few lines: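 CHO-K1 cells stably expressing nuclear-localized β-gal enzyme acceptor and GR fused C-terminally to the enzyme donor fragment; ligand-driven nuclear translocation restores β-gal by complementation. Compounds titrated up to 46 uM final, 2 h at 37 °C; luminescence read.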

Assay [9] has as its target Cytochrome P450 1A2 (Homo sapiens) (UniProt P05177). The assay can be described thus: p450-cyp1a2 (AID 410; calls by dose curve; note: potency is the fitted concentration of half-maximal effect). The gist of the method: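 Luminescent demethylation readout: Luciferin-ME (100uM, equal to Km) turned over by 20nM CYP1A2 for 60 min at room temperature after NADPH regeneration addition, following 10 min compound preincubation. Normalization used 57 uM furafylline as full inhibition.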

Assay [10] can be described thus: NFAT Signaling Pathway (AID 444).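 Note: carbachol stimulus at about its EC50 of 1 µM final; % is set by controls: 0 for no effect and ±100 for the full control effect.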 As to conditions: Jurkat NFAT-bla M1, carbachol, beta-lactamase ratio, 5 h; at 7.69 µM (top of the series) unless noted. In a few lines: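 Jurkat cells carrying an NFAT-driven β-lactamase reporter and co-transfected muscarinic M1 receptor were treated with compound plus carbachol (1 uM final, an EC50 level) for 5 h at 37 °C. CCF4 loading followed for 1 h at RT; 460/530 nm ratio gave %activity.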

Assay [11] addresses Cytochrome P450 3A4 (Homo sapiens) (UniProt P08684). Nature of the assay: qHTS Assay for Activators of Cytochrome P450 3A4 (AID 885; active = well fitted curve in the direction sought with a large enough effect; inconclusive = small, poorly fitted or top-dose-only effect, or another doubt; inactive = no such curve, though single readings can be large; an effect the other way counts as inactive or inconclusive; note: nearly all actives have a fitted effect of over 65% in size). The gist of the method: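 Activators are scored by enhanced luminescence from CYP3A4 conversion of luciferin-PPXE (25uM, equal to KM) to luciferin, after 60 min at RT with an NADPH-regenerating system.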
Assay [12] deals with Estrogen receptor (Homo sapiens) (UniProt P03372). Nature of the assay: qHTS assay for small molecule antagonists of estrogen receptor alpha signaling (AID 588513; active = well fitted curve in the direction sought with a large enough effect in the signal ratio, with a control signal flat, not every such curve was filed as active; inconclusive = small, poorly fitted or top-dose-only effect, or effect the other way, or a change in a side signal; inactive = no such curve, though single readings can be large or run the other way; the % refers to the signal ratio; note: potency is the fitted concentration of half-maximal effect). In a few lines:
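ER-alpha-UAS-bla GripTite HEK 293 cells in 2% charcoal/dextran-treated FBS medium; compounds titrated (1:2, duplicate), then stimulated with 0.5 nM 17-beta-estradiol for 18 h at 37C. CCF4 beta-lactamase fluorescence; Hill-fit IC50 and efficacy.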

Assay [13] has as its target Glucocorticoid receptor (Homo sapiens) (UniProt P04150). Nature of the assay: GR-GFP Redistribution (AID 450;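 active = compounds whose dose series gives a full or clear partial fitted curve of increased nuclear translocation; inconclusive = weak partial curve or effect only at the top dose; inactive = no dose-dependent translocation response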; note: potency is the fitted concentration of half-maximal effect). The following applies: U2OS GR-GFP nuclear translocation, laser cytometry, 2 h.
Assay [14] addresses Androgen receptor (Homo sapiens) (UniProt P10275). The assay can be described thus: qHTS assay for small molecule antagonists of androgen receptor signaling (AID 588516; active = well fitted curve in the direction sought with a large enough effect in the signal ratio, with a control signal flat, not every such curve was filed as active; inconclusive = small, poorly fitted or top-dose-only effect, or effect the other way, or a change in a side signal; inactive = no such curve, though single readings can be large or run the other way; the % refers to the signal ratio; note: % is set by controls: 0 for no effect and ±100 for the full control effect). In a few lines:
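AR-UAS-bla GripTite HEK 293 cells (2000/well) treated with compound titrations plus 10 nM R1881 for 16 h at 37C. Beta-lactamase read by CCF4 FRET (460/530 nm); IC50 from Hill fits, normalized to R1881 and DMSO control wells.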

Assay [15] has the same target. The assay can be described thus: qHTS assay for small molecule agonists of androgen receptor signaling (AID 588515; active = well fitted curve in the direction sought with a large enough effect in the signal ratio, with a control signal flat; inconclusive = small, poorly fitted or top-dose-only effect, or effect the other way, or a change in a side signal; inactive = no such curve, though single readings can be large or run the other way; the % refers to the signal ratio; note: % is set by controls: 0 for no effect and ±100 for the full control effect). The following applies: AR-UAS-bla HEK293, beta-lactamase ratio, agonist 16 h; stronger effect = higher value. In a few lines: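 Stimulation of an AR-responsive β-lactamase reporter in GripTite HEK293 cells was measured after 16 h compound exposure at 37 °C, via CCF4 fluorescence after 2 h RT. EC50 from Hill fits, normalized to R1881 at 30 nM.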

Structures are written as SMILES. Values joined by “and” are separate entries in the source; they are usually repeats but may differ in a detail not shown here. Equal entries are not always repeated. Unmarked numbers belong to inactive results. Active and inactive are the calls of the source. Unless noted, calls come from the whole dose curve; as a rule, active = well fitted curve in either direction with a large enough effect (not every such curve was filed as active); inconclusive = small, poorly fitted or top-dose-only effect, or another doubt; inactive = flat fitted curve, though single readings scatter.

Sequence of Cytochrome P450 3A4 (Homo sapiens) (P08684 whole entry, looked up): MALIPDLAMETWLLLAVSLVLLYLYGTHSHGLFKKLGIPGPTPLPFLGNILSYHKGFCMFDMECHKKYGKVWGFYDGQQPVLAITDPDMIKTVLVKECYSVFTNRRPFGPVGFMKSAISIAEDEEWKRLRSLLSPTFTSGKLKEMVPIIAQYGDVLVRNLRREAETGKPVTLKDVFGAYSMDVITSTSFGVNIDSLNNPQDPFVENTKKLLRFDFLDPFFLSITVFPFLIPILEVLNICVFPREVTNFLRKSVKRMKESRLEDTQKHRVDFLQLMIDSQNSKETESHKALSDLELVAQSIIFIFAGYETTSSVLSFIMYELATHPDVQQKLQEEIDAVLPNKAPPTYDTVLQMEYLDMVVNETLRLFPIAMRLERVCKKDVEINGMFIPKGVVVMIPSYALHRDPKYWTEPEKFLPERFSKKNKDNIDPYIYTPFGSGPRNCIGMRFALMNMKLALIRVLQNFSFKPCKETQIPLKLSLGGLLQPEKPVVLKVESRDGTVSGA
Sequence of Ubiquitin carboxyl-terminal hydrolase 1 (Homo sapiens) (O94782 whole entry, looked up): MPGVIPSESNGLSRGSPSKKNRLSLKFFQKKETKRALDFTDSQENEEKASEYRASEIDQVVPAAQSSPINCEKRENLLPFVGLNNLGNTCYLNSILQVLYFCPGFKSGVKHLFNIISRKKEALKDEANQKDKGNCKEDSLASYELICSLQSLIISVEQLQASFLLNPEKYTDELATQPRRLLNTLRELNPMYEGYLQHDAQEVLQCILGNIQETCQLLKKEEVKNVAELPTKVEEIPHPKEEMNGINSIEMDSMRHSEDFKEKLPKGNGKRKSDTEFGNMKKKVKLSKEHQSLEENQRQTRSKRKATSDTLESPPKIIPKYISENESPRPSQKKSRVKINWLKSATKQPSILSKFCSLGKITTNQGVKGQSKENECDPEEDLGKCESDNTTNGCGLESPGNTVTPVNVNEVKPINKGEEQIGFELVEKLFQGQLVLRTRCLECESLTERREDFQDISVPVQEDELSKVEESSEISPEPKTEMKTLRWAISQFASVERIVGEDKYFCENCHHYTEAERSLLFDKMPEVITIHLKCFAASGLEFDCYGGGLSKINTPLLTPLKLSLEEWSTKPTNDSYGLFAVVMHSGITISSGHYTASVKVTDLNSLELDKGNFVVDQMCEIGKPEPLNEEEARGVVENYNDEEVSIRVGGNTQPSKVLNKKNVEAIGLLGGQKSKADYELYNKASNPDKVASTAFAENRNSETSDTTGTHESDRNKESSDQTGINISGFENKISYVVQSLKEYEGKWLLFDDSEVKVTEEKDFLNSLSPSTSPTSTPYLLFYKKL
Sequence of Androgen receptor (Homo sapiens) (P10275 whole entry, looked up): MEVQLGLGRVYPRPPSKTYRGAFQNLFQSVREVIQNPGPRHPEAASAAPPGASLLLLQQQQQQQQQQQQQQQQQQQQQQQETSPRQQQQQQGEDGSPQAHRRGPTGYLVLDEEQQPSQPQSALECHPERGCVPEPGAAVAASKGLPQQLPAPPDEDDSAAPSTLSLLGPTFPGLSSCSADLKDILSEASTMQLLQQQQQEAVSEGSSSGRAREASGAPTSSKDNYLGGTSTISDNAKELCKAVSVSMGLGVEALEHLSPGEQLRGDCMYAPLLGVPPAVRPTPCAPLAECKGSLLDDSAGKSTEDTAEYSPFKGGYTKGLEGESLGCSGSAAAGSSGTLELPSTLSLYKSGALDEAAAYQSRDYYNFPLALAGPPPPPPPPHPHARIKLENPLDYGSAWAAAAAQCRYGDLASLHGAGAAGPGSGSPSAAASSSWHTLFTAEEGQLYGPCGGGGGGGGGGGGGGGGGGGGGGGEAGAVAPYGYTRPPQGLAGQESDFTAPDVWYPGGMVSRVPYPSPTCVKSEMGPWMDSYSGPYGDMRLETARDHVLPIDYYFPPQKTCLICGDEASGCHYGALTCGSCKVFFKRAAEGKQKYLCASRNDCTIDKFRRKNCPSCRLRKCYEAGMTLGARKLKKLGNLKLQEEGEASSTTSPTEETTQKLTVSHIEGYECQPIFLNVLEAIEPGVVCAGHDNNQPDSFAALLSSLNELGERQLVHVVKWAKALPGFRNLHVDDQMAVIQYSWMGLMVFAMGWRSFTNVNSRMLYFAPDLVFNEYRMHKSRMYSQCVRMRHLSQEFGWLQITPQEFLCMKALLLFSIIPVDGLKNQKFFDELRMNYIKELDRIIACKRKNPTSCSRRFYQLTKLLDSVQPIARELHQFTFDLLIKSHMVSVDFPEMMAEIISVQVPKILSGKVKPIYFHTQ
Sequence of Glucocorticoid receptor (Homo sapiens) (P04150 whole entry, looked up, the tested form may be a part): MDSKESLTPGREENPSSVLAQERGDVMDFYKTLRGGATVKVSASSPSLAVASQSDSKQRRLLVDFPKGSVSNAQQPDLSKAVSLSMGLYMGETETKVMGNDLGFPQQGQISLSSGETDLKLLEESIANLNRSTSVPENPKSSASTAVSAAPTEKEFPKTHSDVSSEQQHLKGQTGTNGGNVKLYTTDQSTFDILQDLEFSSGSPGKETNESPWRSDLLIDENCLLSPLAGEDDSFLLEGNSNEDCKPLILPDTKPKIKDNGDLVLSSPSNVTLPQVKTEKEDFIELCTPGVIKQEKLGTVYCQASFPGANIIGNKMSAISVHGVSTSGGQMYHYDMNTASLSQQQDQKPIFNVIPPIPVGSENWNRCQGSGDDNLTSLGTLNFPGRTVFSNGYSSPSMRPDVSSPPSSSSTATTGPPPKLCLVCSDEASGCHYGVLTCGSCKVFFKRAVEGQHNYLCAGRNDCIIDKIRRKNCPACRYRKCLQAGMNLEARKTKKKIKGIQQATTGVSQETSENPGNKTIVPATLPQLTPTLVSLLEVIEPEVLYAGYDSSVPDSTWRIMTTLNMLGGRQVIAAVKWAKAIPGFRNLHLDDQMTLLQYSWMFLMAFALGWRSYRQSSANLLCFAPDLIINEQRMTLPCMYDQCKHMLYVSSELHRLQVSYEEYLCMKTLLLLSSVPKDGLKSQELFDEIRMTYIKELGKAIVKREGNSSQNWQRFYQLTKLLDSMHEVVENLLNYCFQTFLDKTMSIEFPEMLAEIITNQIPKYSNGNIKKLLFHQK
Sequence of Lysosomal acid glucosylceramidase (Homo sapiens) (P04062 whole entry, looked up): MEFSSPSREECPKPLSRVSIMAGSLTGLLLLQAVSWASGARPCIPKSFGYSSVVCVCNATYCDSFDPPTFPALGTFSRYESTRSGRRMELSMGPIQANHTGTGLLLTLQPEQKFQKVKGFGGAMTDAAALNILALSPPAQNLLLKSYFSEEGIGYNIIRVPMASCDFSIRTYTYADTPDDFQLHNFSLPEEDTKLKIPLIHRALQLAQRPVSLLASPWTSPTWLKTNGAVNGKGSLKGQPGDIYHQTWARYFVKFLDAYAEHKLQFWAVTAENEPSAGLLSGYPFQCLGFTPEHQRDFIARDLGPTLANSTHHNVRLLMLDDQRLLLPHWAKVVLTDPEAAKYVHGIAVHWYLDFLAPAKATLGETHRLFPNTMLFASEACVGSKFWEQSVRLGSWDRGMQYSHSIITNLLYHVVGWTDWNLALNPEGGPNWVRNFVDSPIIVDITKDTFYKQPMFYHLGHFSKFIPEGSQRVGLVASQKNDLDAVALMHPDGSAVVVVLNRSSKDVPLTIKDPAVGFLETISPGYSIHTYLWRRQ
Sequence of Cytochrome P450 1A2 (Homo sapiens) (P05177 whole entry, looked up): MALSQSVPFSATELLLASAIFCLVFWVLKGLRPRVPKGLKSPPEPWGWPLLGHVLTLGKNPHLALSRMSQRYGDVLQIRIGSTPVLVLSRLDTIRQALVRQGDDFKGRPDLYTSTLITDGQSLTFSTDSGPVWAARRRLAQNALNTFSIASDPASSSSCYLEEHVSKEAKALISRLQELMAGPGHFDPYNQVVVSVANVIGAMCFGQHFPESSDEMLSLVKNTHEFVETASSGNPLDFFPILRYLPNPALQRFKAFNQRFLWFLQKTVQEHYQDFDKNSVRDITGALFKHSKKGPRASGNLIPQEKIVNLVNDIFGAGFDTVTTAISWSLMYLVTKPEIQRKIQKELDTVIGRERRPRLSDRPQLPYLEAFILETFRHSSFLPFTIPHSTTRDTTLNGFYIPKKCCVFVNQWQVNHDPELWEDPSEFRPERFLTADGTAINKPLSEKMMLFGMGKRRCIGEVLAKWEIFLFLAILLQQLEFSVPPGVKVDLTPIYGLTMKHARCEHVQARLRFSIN

Turning to `CC1(C)S[C@@H]2[C@H](NC(=O)COc3ccccc3)C(=O)N2[C@H]1C(=O)O`, the Potency result (in assay [1]; in [2]; in [3]; in the assay on CP262; in the assay with CP335; in the assay on GB4) was “inactive” each time. Besides, in the assay on W2, the Potency result is “inactive”. Besides, the activity, negative = inhibition is 4.88% in assay [4] (parasite line A) and 4.38% in assay [4] (parasite line B).
In the case of `CN(C)c1nc(-c2cccc(C#N)c2)nc2ccccc12`, the Potency in assay [5] is above 11.4 µM; in assay [8], above 46 µM. The activity change, negative = inhibition in [6] is 2.42%. For the same compound, the compound was called inactive in assay [7]. Moreover, the Potency entry in assay [1] is “inactive”.
Regarding `COc1cccc(Cn2c(=O)c(CCc3ccccc3)nc3cnc(N(C)C)nc32)c1`, the Potency in [5] is above 11.4 µM; in [9] it was 15.8 µM (active); in [8] it was above 46 µM. Further, the activity change, negative = inhibition is -2.39% in assay [6] and 6.19% in [10]. In addition, the compound was classed as inactive in [7] and in [11].
On to `Cc1ccccc1-c1ccc2ncnc(NCCN3CCOCC3)c2c1`, for which the activity change, negative = inhibition in assay [10] was -0.729%. Further, the outcome in assay [7] was inactive. Also, the Potency in assay [8] is above 46 µM. In addition, the Potency entry in assay [1] is “inactive”.
On to `C=CC(=O)OCCOCCOCCOCCOC(=O)C=C`, for which the Potency in [12] is 39.8 µM [inconclusive] (active).
`COc1ccc2[nH]cc(CCNc3nc(-c4c(C)noc4C)nc4ccccc34)c2c1`: the Potency in assay [5] is above 2.29 µM; in [13] it was above 46 µM; in assay [8] it was above 46 µM. Besides, the activity change, negative = inhibition in [6] is -24.6%. Besides, the Potency result in assay [1] is “inactive”.
Take `COc1ccc(CNc2ncncc2-c2ccccc2OC)c(OC)c1`: the Potency is above 11.4 µM in [5], 5.01 µM (active) in assay [9], above 46 µM in assay [13] and above 46 µM in assay [8]. In addition, the figures for the activity change, negative = inhibition in [6] and in assay [10] were -23.4% and -12.1%, respectively. The result in [7] and in [11] was inactive.
With `COc1ccc2[nH]cc(CCNc3nc(-c4ccccc4OC)nc4ccccc34)c2c1`, the Potency in assay [5] was above 11.4 µM; in assay [9], 6.31 µM (active); in assay [13], above 46 µM; in assay [8], above 46 µM. The activity change, negative = inhibition in [6] was 23.7%. Further, the outcome in [7] and in [11] was inactive.
In the case of `c1ccc2c(c1)c1cccc3ccc4cccc2c4c31`, the call in [14] was inactive.
Regarding `COc1ccc2[nH]cc(CCNc3ncncc3-c3ccccc3C(F)(F)F)c2c1`, the Potency in assay [5] is above 11.4 µM; in assay [9] it was 10 µM (active); in assay [8], above 46 µM. Moreover, the activity change, negative = inhibition in assay [6] is 3.8%; in assay [10] it was -3.73%. In addition, the compound was classed as inactive in assay [7] and in assay [11].
With `CN(Cc1ccco1)c1nc(-c2cccnc2)nc2ccccc12`, the Potency was above 11.4 µM in assay [5], 0.316 µM (active) in assay [9], above 46 µM in assay [13] and above 46 µM in assay [8]. In [10], the activity change, negative = inhibition was -25.8%. Moreover, the outcome in assay [7] was inactive. Besides, the Potency result in [1] was “inactive”.
On to `CC(C)(CO)C(O)C(=O)NCCCC(=O)O` (configuration not stated), for which the Potency entry (in assay [1]; in [2]; in [3]; in the assay with CP262; with GB4) was “inactive” throughout. Moreover, in assay [4] (parasite line A), the Potency is 0.0141 µM (active).
In the case of `C=Cc1ccccc1Cl`, the activation in [15] is -2.34%. Besides, the compound was classed as inactive in assay [14].
As for `c1ccc2c(NCCN3CCOCC3)nc(-c3ccc4c(c3)OCO4)nc2c1`, the results for the Potency in [5] and in assay [8] were above 11.4 µM and above 46 µM, respectively. The activity change, negative = inhibition in assay [6] is -11.7%. Moreover, in assay [7], the compound was classed as inactive.
Turning to `OCCNCCO`, in [12], the Potency result was “inactive”.
As to `COc1ccccc1CNc1nc(-c2cccc(NS(C)(=O)=O)c2)nc2ccccc12`, the Potency in [5] was above 11.4 µM; in assay [8], above 46 µM. The activity change, negative = inhibition in assay [6] is -13.2%; in assay [10], -21%. The compound was classed as inactive in assay [7]. Further, the Potency entry in assay [1] was “inactive”.
With `Cc1c(N=C=O)cccc1N=C=O`, the activation in [15] is -8.11% and -0.971%. Also, the outcome in [14] was inactive.

The record behind these values is PubChem BioAssay (NCATS).
